Here are results for 28 compounds from PubChem BioAssay AID540359 (Broad Institute, 2011).

Results with a measured potency or affinity are listed apart. The source made the active and inactive calls. The rule behind the calls is not given here.

The target in the assay is UDP-galactopyranose mutase (Mycobacterium tuberculosis (strain ATCC 25618 / H37Rv)) (UniProt P9WIQ1). Kind of assay: UDP galactopyranose mutase inhibitors, Mycobacterium tuberculosis, cherry pick dose confirmation (AID 540359). To be noted: purified UGM enzyme, plate reader activity; series mostly up to 50 µM.
Chain of UDP-galactopyranose mutase (Mycobacterium tuberculosis (strain ATCC 25618 / H37Rv)) (P9WIQ1 whole entry, looked up): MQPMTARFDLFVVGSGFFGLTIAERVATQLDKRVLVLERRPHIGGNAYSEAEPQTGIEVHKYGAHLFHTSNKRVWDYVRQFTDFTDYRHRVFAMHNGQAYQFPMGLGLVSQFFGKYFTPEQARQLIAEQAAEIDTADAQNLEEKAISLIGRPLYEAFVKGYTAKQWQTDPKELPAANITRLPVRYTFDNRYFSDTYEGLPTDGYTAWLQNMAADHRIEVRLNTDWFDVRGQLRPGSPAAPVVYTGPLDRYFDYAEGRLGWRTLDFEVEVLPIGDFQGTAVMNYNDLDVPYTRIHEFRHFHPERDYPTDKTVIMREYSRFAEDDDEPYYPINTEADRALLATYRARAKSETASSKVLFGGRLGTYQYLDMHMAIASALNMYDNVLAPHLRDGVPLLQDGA
As for `COc1ccc2c(c1)c1nc3ccccc3nc1n2CC(=O)OC(C)C`, the compound was called inactive.

As to `CC(N)=Nc1ccc([N+](=O)[O-])cc1`, the call was inactive. On to `CCOC(=O)/C(C#N)=C1\CC2CCC1(C)C2(C)C` (stereo not drawn), for which the result was inactive. With `N#CCCN(CCC#N)C(=O)C1c2ccccc2Oc2ccccc21` the entry was “inactive”. As for `CCc1cc(C(=O)c2ccc(C)cc2)c(NC(=O)CCl)s1`, the call was inactive. With `COc1ccc(C(=O)NCC(=O)N2CCN(C(=O)c3ccco3)CC2)cc1[N+](=O)[O-]` the entry was “inactive”; with `N#Cc1c(-c2ccccc2)ccnc1Oc1ccccc1`, “inactive”. As for `COc1ccccc1NC(=O)C1CCN(S(=O)(=O)c2cccs2)CC1`, the result was inactive. As for `C=C1c2cc(C)ccc2NC(=O)N1c1ccc(C)cc1`, the entry is “inactive”; as for `COc1ccccc1NS(=O)(=O)c1cc(N)ccc1N1CCCC1`, “inactive”; as for `CCC1=NN2C(=N)/C(=C\c3cccn3-c3ccc(OC)cc3)C(=O)N=C2S1`, “inactive”. For the compound `O=C(NC(=S)Nn1cnnc1)c1ccccc1Cl`, the result was inactive. As to `CC(=O)N1CCN(S(=O)(=O)c2cccc(C(=O)NNC(=O)Cn3nc(C)cc3C)c2)CC1`, the compound was called inactive. With `COc1cccc(/C=N/n2c(-c3ccco3)nc3ccccc3c2=O)c1OC` the entry was “inactive”; with `O=C(/C=C/c1ccc2c(c1)OCO2)c1c(O)n(CCc2ccccc2)c(=O)[nH]c1=O`, “inactive”; with `CCCC(=O)Nc1ccc(Cc2ccc(NC(=O)CCC)c(C(=O)O)c2)cc1C(=O)O`, “inactive”.

Consider `COc1cc2c3nnc(-c4ccccc4)c-3cn(Cc3ccccc3F)c2cc1OC`, for which the call was inactive. With `Cc1cc(C)c(S(=O)(=O)n2c([N+](=O)[O-])cnc2C)cc1C` the entry was “inactive”. As for `COc1cc(OC)cc(C(=O)Nc2cc(C)nn2-c2ccccc2)c1`, the entry is “inactive”; as for `CCOc1ccc(/C(CCC(=O)O)=N/NC(=O)c2cccc(S(=O)(=O)Nc3ccccc3OC)c2)cc1`, “inactive”; as for `CCOC(=O)CNc1ccc2c(c1)OCO2`, “inactive”. Regarding `COc1ccc(-n2c(O)c(/C=C3\C=Nc4ccc(Br)cc43)c(=O)[nH]c2=O)cc1`, the compound was classed as inactive. As for `O=C(COC(=O)CN1C(=O)NC2(CCCC2)C1=O)NCc1ccc(Cl)cc1Cl`, the entry is “inactive”; as for `CCN(CC)C(=O)C1c2ccccc2Oc2ccccc21`, “inactive”; as for `CCOc1ccc(C(=O)NC(=S)Nc2cccnc2)cc1`, “inactive”. As to `COc1ccc(N(CC(=O)N/N=C/c2ccc(-c3ccc([N+](=O)[O-])cc3)o2)S(=O)(=O)c2ccc(C)cc2)cc1`, the result was inactive. With `COc1ccc(/C=C/C(=O)OCC(=O)NC2CCCCCC2)cc1OC` the entry was “inactive”; with `CC(C)OC(=O)CC(=O)c1sc2nc3c(cc2c1N)CN(C)CC3`, “inactive”.
